Compound activity as filed in PubChem BioAssay.
Compounds with a hit are over-represented: about 5% of the library has one in this group of screens.
CHT block – inhibitors of human choline transporter CHT. Q9GZV3. CHT-expressing cells, membrane potential dye, choline response; stronger effect = lower value. B-score at 10 µM. actives 0.86% (n = 310,000). AID 488975;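 active = B-score over 3 SD under the library average, and starting fluorescence ratio not unusually high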;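 also: choline stimulus applied at its EC90 after an EC20 pre-addition; B-score computed on integrated fluorescence ratio after choline addition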
CHT PAM – allosterically activates the human high affinity choline transporter; Q9GZV3; CHT-expressing cells, membrane potential dye, choline EC20; stronger effect = higher value; LV-AA mutant CHT in HEK293 cells; B-score at 10 µM; actives 0.49% (n = 310,000);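 active = initial fluorescence not abnormally high and integrated response B-score, plate-corrected, over 3 SD above library mean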
PREPL inh – inhibits the human prolyl oligopeptidase-like enzyme | Q4J6C6 | actives 0.68% (n = 320,000) | recombinant PREPL, fluorescence polarization activity-based probe | inhibition, % at 5.96 µM; in the data active = inhibition above about 43%;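 also: 0% = enzyme with DMSO and 100% = wells lacking enzyme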
ALR H2O2 inh – inhibitors of human sulfhydryl oxidase ALR | P55789 | inhibition, % (test concentration not listed) | purified ALR, DTT oxidation, H2O2 HRP-luminol luminescence | actives 3.8% (n = 290,000);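 active = mean replicate inhibition above about 79%, with every replicate also reaching it, limit read from the data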
Target sequence (P55789 whole entry, looked up): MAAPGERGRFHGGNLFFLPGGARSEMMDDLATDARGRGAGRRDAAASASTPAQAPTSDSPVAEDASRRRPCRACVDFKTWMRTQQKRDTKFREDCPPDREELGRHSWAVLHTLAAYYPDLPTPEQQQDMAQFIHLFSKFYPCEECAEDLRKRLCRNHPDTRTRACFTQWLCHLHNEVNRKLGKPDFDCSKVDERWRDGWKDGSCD
AI-2 QS mod – Vibrio harveyi AI-2 quorum sensing modulation; Vibrio harveyi JMH597 AI-2 luminescence/OD600 ratio, 9 h; stronger effect = lower value; strain lacks LuxN and CqsS sensors; 0 = neutral-control median; activity change, % at 7.5 µM; actives 0.4% (n = 300,000); AID 2094; in the data active = activity change below about -75%, passing the limit was not always enough;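 also: luminescence divided by OD600 gain over 9 h not by final OD600 alone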
An asterisk follows results filed as active; i = inactive; . = not tested or not shown.

SMILES	CHT block	CHT PAM	PREPL inh	ALR H2O2 inh	AI-2 QS mod
O=C1Oc2ccccc2C(=O)/C1=C\N1CCN(c2ccccc2)CC1	i	i	16	97*	21
O=S(=O)(c1cc(O)ccc1O)c1cccc2c(S(=O)(=O)c3cc(O)ccc3O)cccc12	i	i	0	93*	-60
O=C(O)CCC(=O)N1N=C(c2ccccc2)CC1c1ccc2c(c1)OCO2 (stereo not given)	i	i	.	-9	4
COc1ccc(C2=NN(C(=O)CCC(=O)O)C(c3ccccc3OC)C2)cc1 (stereo not given)	i	i	-2	1	14
C[C@@H](NC(=O)[C@@H]1Cc2ccccc2CN1)C(=O)NCC1CCCO1 (stereo not given in full)	i	i	4	-2	5
CN=C1S/C(=C\c2ccc(O)c(Br)c2)C(=O)N1C	.	.	11	96*	8
O=[N+]([O-])c1ccc(/C([O-])=C(/C(=S)Nc2ccccc2F)[n+]2ccccc2)cc1	i	i	14	-2	6
Cc1ccc2c(c1)c1c3n2CCN(CC(N)=O)C3CCC1 (stereo not given)	i	i	27	14	23
CN(Cc1cccc(F)c1)C(=O)c1cc(=O)[nH]c2ccccc12	i	i	7	-14	.
COc1cccc(-n2c(CCn3nc(C)c([N+](=O)[O-])c3C)n[nH]c2=S)c1	i	i	10	85*	29
CNC(=S)NN(c1ccccc1)c1ccccc1	i	i	10	95*	19
Cc1ccccc1CSCC(=O)Nc1ccccc1F	i	i	-3	74	9
C[C@H](CO)N1C[C@H](C)[C@@H](CN(C)C(=O)Nc2ccc3c(c2)OCO3)Oc2c(NC(=O)c3ccncc3)cccc2C1=O	.	.	10	-6	.
COc1ccc(CC(=O)Nc2c(C(=O)N3CCN(c4ccccc4OC)CC3)oc3ccccc23)cc1OC	i	i	18	1	1
Cc1ccc(C)c(N2CCN(C(=O)c3ccc(CS(=O)(=O)c4ccccc4C)o3)CC2)c1	i	i	20	15	34
C=CCOC(=O)C1=C[C@@H](c2ccc(C(F)(F)F)cc2)[C@H](CCCO)[C@@H](OCC)O1	i	i	1	.	20
CC1CC(Nc2ccccc2)c2ccccc2N1C(=O)c1ccco1 (stereo not given)	i	i	0	99*	9
Cc1ccc(CNC(=O)C2CCN(S(=O)(=O)N3CCC4(CC3)OCCO4)CC2)cc1	i	i	15	-28	14
CCN(CC(=O)NC1CCS(=O)(=O)C1)S(=O)(=O)c1ccc(Cl)cc1C(F)(F)F (stereo not given)	i	i	-4	3	17
O=C(OCc1c(F)cccc1Cl)c1cnc2ccccc2n1	i	i	-15	-1	10
CC(C)(C)Nc1nc(Cl)nc(Nc2ccccc2)n1	i	i	-2	98*	0
O=C(CSCc1cccc(F)c1)N1CCN(c2ccccc2)CC1	i	i	-37	98*	19
COc1cc(NC(C)CCc2ccccc2)cc(OC)c1OC (stereo not given)	i	i	9	88*	40
Nc1ccc(-c2nc3nc(N)nc(N)c3nc2-c2ccc(N)cc2)cc1	i	i	24	.	18
Cc1nnc(SCC(=O)Nc2sc3c(c2C(=O)c2ccccc2)CCCC3)s1	i	8.1*	7	7	2
SMILES	CHT block	CHT PAM	PREPL inh	ALR H2O2 inh	AI-2 QS mod
CCOC(=O)N1CCC(NC(=O)CS(=O)Cc2nc(-c3ccc(OC)c(OC)c3)oc2C)CC1 (stereo not given)	i	i	2	100*	-1
O=C(c1cc(C2CC2)nn1-c1ccccc1)N1CCN(S(=O)(=O)c2cccc(F)c2)CC1	.	.	-2	-46	.
O=C(CSCc1ccccc1Cl)N1CCN(c2ccccn2)CC1	i	i	-62	99*	29
N#Cc1ccc(OCC(O)CN2CCN(c3ncc(C(F)(F)F)cc3Cl)CC2)cc1 (stereo not given)	i	i	-3	5	7
O=C(CCOc1ccccc1)Nc1ccc([N+](=O)[O-])cc1	i	i	12	-20	-79*
CCc1nccn1CCC(=O)N1CCCC(Nc2ccc(F)cc2)C1 (stereo not given)	i	i	4	99*	3
CCCCn1c(N)c(N(CC(C)C)C(=O)c2ccc(Br)s2)c(=O)[nH]c1=O	i	i	4	0	23
CC1CCCC(C)N1C(=O)CSc1nnc(COc2ccc(F)cc2)o1 (stereo not given)	i	i	18	.	5
COc1ccc(C2=NN(C(=O)CSc3nc(=O)n4cccc(C)c4n3)C(c3ccc(C)cc3)C2)cc1 (stereo not given)	i	i	15	8	10
COc1ccc(Nc2c(-c3ccc(OC)cc3)nc3cnccn23)cc1	i	i	15	98*	-1
Clc1ccc(C2NCCc3sccc32)cc1 (stereo not given)	i	i	-26	-2	11
Oc1ccc(/C(Cc2ccc3ccccc3n2)=N\Nc2ccccc2)c(O)c1	i	i	-3	98*	50
CC(=O)Nc1ccc(NC(=O)CSc2nnc(C)c(=O)n2N)cc1	i	i	4	98*	-2
Cc1ccc2ccc(C(Nc3ccccn3)c3ccccc3)c(O)c2n1 (stereo not given)	i	i	-1	.	34
Cc1cc(N2CCOCC2)nc2ccc(NC(=S)N3CCCCC3C)cc12 (stereo not given)	i	i	16	16	2
N#C/C(=C/Nc1ccccc1)c1ccsc1	i	i	28	89*	1
COc1cc(/C=N/N=C2/C(=O)Nc3ccccc32)ccc1O	i	i	5	99*	0
C=CCn1c(SCC(=O)c2ccc(O)c(O)c2)nnc1-c1ccccc1OC	i	i	21	64	6
CC(=O)N1c2ccc(N=Cc3cc(Br)cc(Br)c3O)cc2CC1C (stereo not given)	-5.3*	i	-7	36	7
Cc1ccc(NCc2nnc(SCC(=O)OC3CCCCC3)o2)c(C)c1	i	i	12	98*	36
C=C(C)CC1Nc2ccccc2NC1CC(=C)C (stereo not given)	i	i	6	99*	35
CCC(=O)OCC(=O)[C@@]1(OC(=O)CC)[C@@H](C)C[C@H]2[C@@H]3CCC4=CC(=O)C=C[C@]4(C)[C@@]3(Cl)[C@@H](O)C[C@@]21C	i	i	19	0	.
CCOC(=O)N1CCC(NC(=O)CS(=O)Cc2nc(-c3ccc(Cl)cc3)oc2C)CC1 (stereo not given)	i	i	7	99*	16
CC(C)Cn1c(-c2csc3ccccc23)n[nH]c1=S	i	i	-3	95*	-8
FC(F)Oc1ccc(-c2csc(=Nc3cccnc3)n2CC2CCCO2)cc1 (stereo not given)	i	i	20	5	16
Oc1ccc(/C=N/Nc2cc(N3CCOCC3)nc(N3CCOCC3)n2)cc1	i	i	29	100*	28
COc1cc(/C=C/C(=O)OCC(=O)NCc2ccc(F)cc2)ccc1O	.	.	7	.	.
O=C(Nc1nnc(SCc2cccnc2)s1)C1CC(=O)N(c2ccc(F)cc2)C1 (stereo not given)	i	i	19	97*	0
Cc1ccsc1/C=N/N1CCN(c2ccccn2)CC1	i	i	11	99*	11
